Consider 15 compounds from PubChem BioAssay (NCI).

SMILES strings stand for the structures. About 83,000 compounds went through this panel and 20% of them were active in at least one assay; those are over-represented in the sample as a whole.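 Growth was measured after 48 h exposure to one concentration of compound in 96-well plates. Values under 10 count as active.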 Values without a mark were called inactive. Calls of active or inactive are those of the source.

Assay in all cases: NCI-60 one-dose screen, 48 h (100 = growth as untreated, 0 = no growth, -100 = all killed)
Common to all, as to conditions: 10 µM unless noted

The subject of test [1] is T-47D breast.
The subject of test [2] is BT-549 breast.
Test [3] concerns MDA-MB-435 melanoma.
The test system of test [4] is SW-620 colon.
The test system of test [5] is MCF7 breast.
In test [6] the test system is HCT-116 colon.
In test [7] the test system is HCC-2998 colon.
Test [8] deals with KM12 colon.

As to `Cn1cccc1C(=O)C1C(c2cccc([N+](=O)[O-])c2)C2C3CCCCC3CN2C12C(=O)Nc1ccc(Cl)cc12` (stereo not given), the growth in test [1] is 36.7%; in test [2], 53.6%; in test [3], 56.3%; in test [4], 54.7%; in test [5] it was 34.1%; in test [6], 14.9%. Besides, the growth is 64.5% in test [7] and 42.3% in test [8].

On to `CCOc1ccc(NC(=O)CSc2oc(-c3ccccc3)nc2S(=O)(=O)c2ccc(F)cc2)cc1`, for which the growth in test [1] was 63.1%; in test [2] it was 96.5%; in test [3], 88.9%; in test [4] it was 89.6%; in test [5] it was 71.4%; in test [6] it was 21.9%. The growth is 85.3% in test [7] and 84.9% in test [8].

As for `O=C1N(Cc2ccccc2Cl)c2ccccc2C12NN=C(c1cccc(Cl)c1)S2` (stereo not given), the growth in test [1] was 6.86% (active); in test [2] it was -20% (active); in test [3], 2.22% (active); in test [4], 9.59% (active); in test [5], 1.43% (active); in test [6], 9.78% (active). In addition, the growth in test [7] is -61% (active); in test [8] it was 21.4%.

`CN(C)CC(=O)Nc1ccc2ncnc(Nc3ccc(Oc4cccc(C(F)(F)F)c4)c(Cl)c3)c2c1`: the growth was 48.6% in test [1]; 77.5% in test [2]; 61% in test [3]; 64.6% in test [4]; 41.6% in test [5]; 44.1% in test [6]. The values for the growth in test [7] and in test [8] were 23.7% and 55.5%, respectively.

For the compound `O=C(COc1ccc(-c2nc3ccccc3[nH]2)cc1)N=Nc1c(O)[nH]c2ccc(Cl)cc12`, the growth was 65.4% in test [1]; 110% in test [2]; 93.9% in test [3]; 40.6% in test [4]; 22.3% in test [5]; 47.2% in test [6]. The growth in test [7] was 65.2%; in test [8], 15.3%.

As to `COc1ccc(C(c2cc(OC)c(OC)c(OC)c2)N2CCN(c3ccccc3)CC2)cc1` (stereo not given), the growth was 81.8% in test [1]; 93.6% in test [2]; 9.02% (active) in test [3]; 74.1% in test [4]; 72.8% in test [5]; 62.8% in test [6]. The growth in test [7] is 93.3%; in test [8] it was 65.1%.

Take `O=C1Nc2ccc(I)cc2C1=O`: the growth in test [1] was 106%; in test [2] it was 80.1%; in test [3], 103%; in test [4], 65.2%; in test [5], 71.5%; in test [6], 71.8%. Besides, the growth in test [7] was 62.9%; in test [8] it was 82.8%.

On to `CCN(CC)C(=S)SC(SC(=S)N(CC)CC)C(=O)c1nnn(-c2ccc([N+](=O)[O-])cc2)c1C`, for which the growth in test [1] was 76.4%; in test [2] it was 109%; in test [3] it was 101%; in test [4], 95.5%; in test [5], 59.3%; in test [6], 95.7%. For the same compound, the growth in test [7] is 104%; in test [8], 98%.

With `CC(=O)N1N=C(c2ccc(Nc3nc(Nc4ccc(Cl)cc4)nc(Nc4ccc(Cl)cc4)n3)cc2)CC1c1ccco1` (stereo not given), the growth is 67.6% in test [1]; 104% in test [2]; 84.5% in test [3]; 114% in test [4]; 83% in test [5]; 91.3% in test [6]. In addition, the growth in test [7] is 128%; in test [8], 92.7%.

With `O=C(Nc1cc(Cl)ccc1O)c1ccc(Nc2ccnc(C(F)(F)F)c2)cc1`, the growth was 4.61% (active) in test [1]; 34.5% in test [2]; 51.9% in test [3]; 40.2% in test [4]; 22.3% in test [5]; 16% in test [6]. For the same compound, the figures for the growth in test [7] and in test [8] were 35.1% and 22.4%, respectively.

Turning to `O=S(=O)(NCCCNc1nccc(-c2c(-c3ccc(F)c(O)c3)nc3occn23)n1)c1ccccc1`, the growth in test [1] was 101%; in test [2], 114%; in test [3], 37.4%; in test [4], 100%; in test [5], 77.3%; in test [6], 52.6%. In addition, the growth in test [7] was 98.7%; in test [8] it was 84.6%.

As to `O=C(CSc1nc2ccc([N+](=O)[O-])cc2[nH]1)Nc1ccc(F)cc1`, the growth in test [1] is 16.6%; in test [2], 65.2%; in test [3], 53.1%; in test [4] it was 86%; in test [5], 62.1%; in test [6], 54.7%. Also, the values for the growth in test [7] and in test [8] were 75.7% and 64%, respectively.

For `COc1cccc([C@H]2c3[nH]c4ccccc4c3C[C@H]3C(=O)N(CCCCCCC(=O)NO)CC(=O)N23)c1`, the growth in test [1] is 31.5%; in test [2] it was 77.9%; in test [3], 61.2%; in test [4], 57.4%; in test [5], 53.7%; in test [6], 35.3%. Further, the results for the growth in test [7] and in test [8] were 68.2% and 78.9%, respectively.

On to `C#CCOc1cccc(Nc2ncnc3ccc(NC(=O)CCl)cc23)c1`, for which the growth in test [1] is -39.1% (active); in test [2] it was -68.9% (active); in test [3], -2.66% (active); in test [4] it was -27.1% (active); in test [5], -20.1% (active); in test [6], -51.3% (active). Moreover, the growth was -61.9% (active) in test [7] and -51.4% (active) in test [8].

In the case of `O=S(=O)(NCCNc1cc(-c2c(-c3cccc(O)c3)nc3sccn23)ccn1)c1ccc(C(F)(F)F)cc1`, the growth in test [1] is -1.89% (active); in test [2], 26.6%; in test [3], 10.7%; in test [4] it was 47.3%; in test [5], 16.2%; in test [6] it was 26.6%. For the same compound, the growth in test [7] was 70.6%; in test [8], 26.7%.
